This passage reports Percent Effect results from ChEMBL document CHEMBL3988442, “University of Dundee, Small-Polar-MMV Screening Library” (2021).

Structures are written as SMILES.

Experiment [1] deals with T1, Aspartate--tRNA(Asp/Asn) ligase (Mycobacterium tuberculosis (strain ATCC 25618 / H37Rv)) (UniProt P9WFW3).
T1 sequence (whole entry): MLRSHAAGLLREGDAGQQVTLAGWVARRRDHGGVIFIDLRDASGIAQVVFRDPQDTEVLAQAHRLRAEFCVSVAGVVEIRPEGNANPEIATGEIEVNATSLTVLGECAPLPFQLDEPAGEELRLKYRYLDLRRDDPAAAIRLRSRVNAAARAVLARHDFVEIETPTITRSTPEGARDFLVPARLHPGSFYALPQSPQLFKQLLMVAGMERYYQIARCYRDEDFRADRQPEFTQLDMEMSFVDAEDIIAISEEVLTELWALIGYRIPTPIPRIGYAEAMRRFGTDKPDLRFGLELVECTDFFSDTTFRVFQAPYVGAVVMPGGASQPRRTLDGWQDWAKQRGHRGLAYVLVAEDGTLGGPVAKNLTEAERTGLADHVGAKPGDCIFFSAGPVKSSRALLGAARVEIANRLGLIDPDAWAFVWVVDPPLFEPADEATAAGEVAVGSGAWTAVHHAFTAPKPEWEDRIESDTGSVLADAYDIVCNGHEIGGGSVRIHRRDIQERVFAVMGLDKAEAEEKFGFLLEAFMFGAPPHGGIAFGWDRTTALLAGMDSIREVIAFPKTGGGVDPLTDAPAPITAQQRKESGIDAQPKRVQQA
Kind of experiment: Assay for Asp RNA synthetase-1 from Mycobacterium tuberculosis. Type of experiment: functional. Set-up: scale not given: direction of the effect not stated beside the values. The following applies: 30 µM.

In experiment [2] the target is Shiga toxin 2 (Escherichia coli O157:H7) (UniProt P09385+P09386). In words: E. coli 0.157:H7 Shiga Toxin SOP - stx2 screening assay. The following applies: 30 µM. Set-up: scale not given: direction of the effect not stated beside the values. Type of experiment: functional.

Regarding `CNc1cncc(C2CCCN2Cc2ccccn2)n1` (configuration not stated), the values for the Percent Effect in experiment [1] and in experiment [2] were -3.38% and -10.2%, respectively.

Consider `CCc1cc(NCCc2ccc(O)cc2)n2nccc2n1`, for which the values for the Percent Effect in experiment [1] and in experiment [2] were 5.69% and 5.92%, respectively.

Consider `Cc1noc(CCCC(=O)NC(C)c2ccccn2)n1` (configuration not stated), for which the values for the Percent Effect in experiment [1] and in experiment [2] were -1.28% and 16%, respectively.

Take `CC(=O)N1CCn2c(C(=O)N(C)C)cnc2C1`: the Percent Effect in experiment [1] was -2.78%; in experiment [2] it was -21.6%.

For the molecule `CS(=O)(=O)N1CCCC12CCCN(S(=O)(=O)c1cc(F)cc(F)c1)C2` (configuration not stated), the Percent Effect in experiment [1] is -0.24%; in experiment [2], 2.89%.

As to `CCN(C(c1cccnc1)c1ccc2c(c1)CCO2)S(C)(=O)=O` (configuration not stated), the Percent Effect in experiment [1] is -3.44%; in experiment [2], -49.4%.

As to `CN(CCOc1cccc(CN)c1)C1CCOCC1`, the results for the Percent Effect in experiment [1] and in experiment [2] were -0.881% and -50.4%, respectively.

For the molecule `Cn1cc(CN2C[C@@H]3COC[C@]3(C(=O)NCc3ccccn3)C2)cn1`, the Percent Effect in experiment [1] was 3.06%; in experiment [2], -15%.

As for `CCCS(=O)(=O)NCC1CCOc2ccccc2C1` (configuration not stated), the Percent Effect was 0.416% in experiment [1] and -40% in experiment [2].

With `COc1ncccc1C(=O)NCC(C)Oc1cccnc1` (configuration not stated), the figures for the Percent Effect in experiment [1] and in experiment [2] were -5.57% and -2.36%, respectively.

With `COc1ccc(C)cc1C(C)NC(=O)NCCCn1cncn1` (configuration not stated), the Percent Effect in experiment [1] is 2.78%; in experiment [2], -12.9%.

For `CNc1cncc(C2CCCN2C(=O)c2ccc3oc(C)cc3c2)n1` (configuration not stated), the Percent Effect was 0.779% in experiment [1] and -4.12% in experiment [2].

In the case of `COc1cccc(N2CCN(CC(O)c3cc(C)sc3C)CC2)c1` (configuration not stated), the values for the Percent Effect in experiment [1] and in experiment [2] were 0.432% and 6.38%, respectively.

As for `N#Cc1ccc(CNCC(C(=O)N2CCOCC2)c2ccccc2)cc1` (configuration not stated), the Percent Effect in experiment [1] is 24.2%; in experiment [2], -26%.

With `Cc1nc(C)n(C2CCCN(C(=O)CCCn3ccnc3)C2)n1` (configuration not stated), the Percent Effect is -0.127% in experiment [1] and -12.7% in experiment [2].

With `CNC(=O)CS(=O)(=O)Cc1coc(-c2ccc(F)cc2)n1`, the Percent Effect in experiment [1] was -1.26%; in experiment [2], -3.77%.

`CC(C)C(=O)NC1CCN(Cc2cccc3c2OCCO3)CC1`: the Percent Effect is -1.32% in experiment [1] and 5.01% in experiment [2].

Consider `O=C(CCc1nc2cccnc2[nH]1)NCc1ccc2c(c1)OCO2`, for which the Percent Effect is 0.0581% in experiment [1] and -41.8% in experiment [2].

With `CC(C)NC(=O)C1CN(C(=O)c2ccco2)CC12CCOCC2` (configuration not stated), the Percent Effect was determined as 9.32% in experiment [1] and 1.11% in experiment [2].

As to `Cc1cccc(CN2C(=O)CCC23CCN(Cc2cccn2C)CC3)n1`, the Percent Effect stood at 0.796% in experiment [1] and 0.0983% in experiment [2].

`CCOc1cccc2c1OCC(C(=O)NS(=O)(=O)c1ccc(C)s1)=C2`: the Percent Effect in experiment [1] is 4.55%; in experiment [2] it was 2.64%.

Regarding `COCCNC(=O)[C@@H]1CC[C@@H]2[C@@H](CCN2Cc2cnn(C)c2)O1`, the results for the Percent Effect in experiment [1] and in experiment [2] were 2.71% and -20.8%, respectively.

Regarding `Fc1ccc(CNCC2OCCc3cn(CC4CC4)nc32)cc1` (configuration not stated), the Percent Effect is -2.61% in experiment [1] and -6.8% in experiment [2].

For the molecule `Cc1ccc(C(=O)NC(CN2CCCC2=O)c2ccccc2)c(=O)[nH]1` (configuration not stated), the Percent Effect is -6.44% in experiment [1] and 2.19% in experiment [2].

On to `CC(=O)c1cccc(NC(=O)CN2CCCCC2C2OCCO2)c1` (configuration not stated), for which the Percent Effect in experiment [1] was 1.76%; in experiment [2], -1.62%.

In the case of `NC(=O)c1ccc(N2CCCCC2)c(NC(=O)c2cc(Br)ccc2F)c1`, the figures for the Percent Effect in experiment [1] and in experiment [2] were 11% and -50.5%, respectively.

Turning to `O=C1CC2(CCN(S(=O)(=O)c3cccs3)C2)CN1c1ccccc1` (configuration not stated), the results for the Percent Effect in experiment [1] and in experiment [2] were 3.64% and 7.29%, respectively.

Consider `Cc1cc(CN2CCN(C(=O)CCc3cccc(F)c3F)CC2)on1`, for which the Percent Effect in experiment [1] was -2.44%; in experiment [2], -2.21%.

`Cc1ccc(CNCC2CCc3nnc(C(C)C)n3C2)s1` (configuration not stated): the Percent Effect was -3.31% in experiment [1] and -22.4% in experiment [2].

On to `O=C1NCC2(CCCN(Cc3ccc(Cl)s3)C2)Oc2ccccc21` (configuration not stated), for which the Percent Effect is -6.49% in experiment [1] and -53.7% in experiment [2].

With `CN(C)C(=O)[C@@H]1C[C@@H]2CCN(Cc3nccs3)C[C@@H]2O1`, the Percent Effect in experiment [1] amounted to 1.05%; in experiment [2], 2.36%.

For the molecule `Cc1ccsc1[C@@H]1CCN(C(=O)CCC(=O)N2CCCCCC2)C[C@H]1O`, the results for the Percent Effect in experiment [1] and in experiment [2] were -0.418% and -23.3%, respectively.

Regarding `CC(C)n1[nH]c(=O)c2c1NC(=O)CC2c1cccnc1` (configuration not stated), the Percent Effect was -1.05% in experiment [1] and -6.55% in experiment [2].

Consider `CC(C)c1nnc2n1CCN(C(=O)c1ccnc(N(C)C)c1)C2`, for which the Percent Effect is -5.48% in experiment [1] and -7.07% in experiment [2].

On to `CCOC(=O)N1CCN(C(=O)c2sc(-c3ccc(F)cc3)nc2C)CC1`, for which the Percent Effect in experiment [1] was -0.364%; in experiment [2], 8.24%.

Turning to `COc1ccc(CNC(=O)NC2CCC(O)CC2)c(C(F)(F)F)c1` (configuration not stated), the Percent Effect in experiment [1] came to 2.84%; in experiment [2], 3.3%.

On to `COCC(=O)NCc1cccc(Br)c1`, for which the Percent Effect in experiment [1] was -1.9%; in experiment [2] it was 20.1%.

For the molecule `COc1ccc(CNCc2ccnc(N3CCCCC3)c2)cc1OC`, the Percent Effect was -2.15% in experiment [1] and -57.5% in experiment [2].

As for `Cn1cc(CN2C[C@@H]3COC[C@@H](C(=O)N4CCCCO4)[C@@H]3C2)cn1`, the Percent Effect was -1.16% in experiment [1] and -15.2% in experiment [2].

For the molecule `CNS(=O)(=O)c1cccc(CNc2nccc(C(F)(F)F)n2)c1`, the Percent Effect in experiment [1] is 3.75%; in experiment [2], 4.67%.

Turning to `Cc1cnn(CCC(=O)N2CCCC(c3nc(C)no3)C2)c1` (configuration not stated), the results for the Percent Effect in experiment [1] and in experiment [2] were 4.08% and 3.29%, respectively.

`CN1CCN(C(=O)[C@H]2C[C@@H]3CCN(c4ncc(F)cn4)C[C@@H]3O2)CC1`: the figures for the Percent Effect in experiment [1] and in experiment [2] were -1.43% and -18.9%, respectively.

Consider `CCOCC(=O)N1CCC(Oc2ccc(C(F)(F)F)cn2)CC1`, for which the Percent Effect in experiment [1] was 2.2%; in experiment [2], 12.5%.

Consider `O=S1(=O)C[C@@H]2[C@H](C1)N(Cc1ncc[nH]1)CCN2CC1CC1`, for which the values for the Percent Effect in experiment [1] and in experiment [2] were 0.123% and 4.23%, respectively.

Turning to `Cc1ccc(OCCC(=O)NC2CCc3nc(C)cn3C2)cc1` (configuration not stated), the results for the Percent Effect in experiment [1] and in experiment [2] were 3.86% and -17.6%, respectively.

In the case of `CC(C)Cc1noc(CN2CCOCC2)n1`, the Percent Effect in experiment [1] was -2.59%; in experiment [2], 29.5%.
